Design in all cases: scale not given: direction of the effect not stated beside the values
The target of assay [1] is Protein translocase subunit SecA (Escherichia coli (strain K12)) (UniProt P10408). Nature of the assay: Assay to Identify E. coli SecA ATPase Inhibitors. The class given is functional. The settings on record: 30 µM.
Assay [2] addresses T1, Ubiquitin-activating enzyme e1, putative (Leishmania donovani (strain BPK282A1)) (UniProt E9BSI1).
T1 sequence (whole entry): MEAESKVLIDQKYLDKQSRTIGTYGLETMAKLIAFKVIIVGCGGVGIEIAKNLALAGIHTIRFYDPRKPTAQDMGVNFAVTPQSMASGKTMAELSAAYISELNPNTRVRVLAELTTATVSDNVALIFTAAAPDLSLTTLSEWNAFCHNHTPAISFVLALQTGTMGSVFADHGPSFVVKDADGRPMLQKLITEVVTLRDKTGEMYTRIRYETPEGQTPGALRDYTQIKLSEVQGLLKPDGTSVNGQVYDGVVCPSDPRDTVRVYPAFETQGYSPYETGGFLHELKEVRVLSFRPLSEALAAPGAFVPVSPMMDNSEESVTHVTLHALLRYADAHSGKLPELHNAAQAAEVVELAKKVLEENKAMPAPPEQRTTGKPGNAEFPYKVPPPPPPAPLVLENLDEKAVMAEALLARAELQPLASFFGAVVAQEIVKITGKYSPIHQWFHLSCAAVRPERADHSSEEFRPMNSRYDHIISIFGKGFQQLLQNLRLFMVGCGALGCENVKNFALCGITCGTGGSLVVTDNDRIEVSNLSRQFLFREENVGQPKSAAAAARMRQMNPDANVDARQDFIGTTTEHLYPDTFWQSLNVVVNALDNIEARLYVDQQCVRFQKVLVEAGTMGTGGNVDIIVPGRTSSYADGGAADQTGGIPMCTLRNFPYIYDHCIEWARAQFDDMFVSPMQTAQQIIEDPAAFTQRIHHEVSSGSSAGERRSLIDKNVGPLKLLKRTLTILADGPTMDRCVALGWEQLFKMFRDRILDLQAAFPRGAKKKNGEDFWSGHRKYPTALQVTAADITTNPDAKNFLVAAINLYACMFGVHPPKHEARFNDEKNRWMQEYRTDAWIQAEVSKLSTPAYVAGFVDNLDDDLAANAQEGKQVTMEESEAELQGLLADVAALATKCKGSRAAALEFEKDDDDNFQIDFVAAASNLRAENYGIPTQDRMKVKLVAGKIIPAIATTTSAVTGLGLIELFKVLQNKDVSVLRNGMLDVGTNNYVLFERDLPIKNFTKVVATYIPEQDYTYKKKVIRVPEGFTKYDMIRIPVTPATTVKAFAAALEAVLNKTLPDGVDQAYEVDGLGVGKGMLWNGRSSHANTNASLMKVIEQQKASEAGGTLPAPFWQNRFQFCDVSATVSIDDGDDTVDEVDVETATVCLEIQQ
Nature of the assay: Leishmania donovani Ubiquitin Activating Enzyme (LdE1). The class given is functional. The settings on record: 30 µM.

The target in assay [3] is Sialic acid-binding Ig-like lectin 9 (Homo sapiens) (UniProt Q9Y336). Nature of the assay: Hs-Siglec9 ALPHAscreen SOP 20170721. The settings on record: 10 µM. (Bead proximity is the source of the signal in Alpha formats.)
Sialic acid-binding Ig-like lectin 9 (Homo sapiens), sequence (Q9Y336 whole entry): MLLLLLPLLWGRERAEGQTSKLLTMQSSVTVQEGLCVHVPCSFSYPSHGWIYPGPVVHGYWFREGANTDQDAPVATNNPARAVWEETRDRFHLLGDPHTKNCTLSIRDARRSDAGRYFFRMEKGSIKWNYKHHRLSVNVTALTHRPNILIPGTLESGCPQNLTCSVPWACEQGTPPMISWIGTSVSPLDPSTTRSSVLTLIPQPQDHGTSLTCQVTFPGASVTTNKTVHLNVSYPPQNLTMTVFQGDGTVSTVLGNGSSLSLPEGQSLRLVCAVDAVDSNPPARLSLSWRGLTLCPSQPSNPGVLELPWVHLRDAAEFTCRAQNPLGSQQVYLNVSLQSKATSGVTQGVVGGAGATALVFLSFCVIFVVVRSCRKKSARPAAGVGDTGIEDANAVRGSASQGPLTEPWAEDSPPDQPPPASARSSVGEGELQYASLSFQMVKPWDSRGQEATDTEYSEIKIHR
The subject of a further assay is Trypanosoma cruzi. Nature of the assay: Trypanosoma cruzi phosphomannomutase and mannose-1-phosphate guanylyltransferase assay. In kind it is functional. The settings on record: 10 µM.
Assay [4] concerns the target T2, Arginase-2, mitochondrial (Homo sapiens) (UniProt P78540).
T2 sequence (whole entry): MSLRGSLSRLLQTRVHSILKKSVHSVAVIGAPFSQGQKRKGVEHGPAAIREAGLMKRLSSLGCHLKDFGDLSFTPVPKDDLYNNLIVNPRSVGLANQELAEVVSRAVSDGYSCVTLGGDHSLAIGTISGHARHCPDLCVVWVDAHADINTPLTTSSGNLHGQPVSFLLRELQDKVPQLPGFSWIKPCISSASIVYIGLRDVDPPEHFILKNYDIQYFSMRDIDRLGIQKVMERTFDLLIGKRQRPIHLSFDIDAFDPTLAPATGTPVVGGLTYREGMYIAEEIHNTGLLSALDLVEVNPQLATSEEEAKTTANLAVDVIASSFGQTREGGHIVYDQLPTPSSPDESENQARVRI
Nature of the assay: in vitro enzyme assay to detect the production of urea directly proportional to the activity of Arginase II. Further: in the data most compounds retested in dose-response had high values. In kind it is functional. The settings on record: 33.3 µM.

Assay [5] has as its target T3, Proteasome subunit beta (Trypanosoma cruzi) (UniProt O96673).
T3 sequence (whole entry): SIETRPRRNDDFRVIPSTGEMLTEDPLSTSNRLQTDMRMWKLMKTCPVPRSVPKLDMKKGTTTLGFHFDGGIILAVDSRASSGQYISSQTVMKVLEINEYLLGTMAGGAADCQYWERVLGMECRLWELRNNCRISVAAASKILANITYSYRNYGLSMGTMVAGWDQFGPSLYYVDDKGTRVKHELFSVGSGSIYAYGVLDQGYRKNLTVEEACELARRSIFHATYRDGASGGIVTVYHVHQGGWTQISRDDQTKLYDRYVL
Nature of the assay: Trypanosoma cruzi proteasome chymotrypsin-like activity (TcProtChymo) assay. Further: in the data most compounds retested in dose-response had high values. The settings on record: 9.37 µM. The class given is functional.

The species entered for a further assay is Homo sapiens. The assay is described as follows: To identify inhibition of the IFN signalling (Jak-Stat) pathway via expression of an eGFP reporter gene under the control of an IFN-stimulated response element (ISRE) containing MxA promoter. In kind it is functional. The settings on record: 30 µM.
In assay [6] the target is T4, Tyrosyl-tRNA synthetase, putative (Trypanosoma cruzi (strain CL Brener)) (UniProt Q4DSP6).
T4 sequence (whole entry): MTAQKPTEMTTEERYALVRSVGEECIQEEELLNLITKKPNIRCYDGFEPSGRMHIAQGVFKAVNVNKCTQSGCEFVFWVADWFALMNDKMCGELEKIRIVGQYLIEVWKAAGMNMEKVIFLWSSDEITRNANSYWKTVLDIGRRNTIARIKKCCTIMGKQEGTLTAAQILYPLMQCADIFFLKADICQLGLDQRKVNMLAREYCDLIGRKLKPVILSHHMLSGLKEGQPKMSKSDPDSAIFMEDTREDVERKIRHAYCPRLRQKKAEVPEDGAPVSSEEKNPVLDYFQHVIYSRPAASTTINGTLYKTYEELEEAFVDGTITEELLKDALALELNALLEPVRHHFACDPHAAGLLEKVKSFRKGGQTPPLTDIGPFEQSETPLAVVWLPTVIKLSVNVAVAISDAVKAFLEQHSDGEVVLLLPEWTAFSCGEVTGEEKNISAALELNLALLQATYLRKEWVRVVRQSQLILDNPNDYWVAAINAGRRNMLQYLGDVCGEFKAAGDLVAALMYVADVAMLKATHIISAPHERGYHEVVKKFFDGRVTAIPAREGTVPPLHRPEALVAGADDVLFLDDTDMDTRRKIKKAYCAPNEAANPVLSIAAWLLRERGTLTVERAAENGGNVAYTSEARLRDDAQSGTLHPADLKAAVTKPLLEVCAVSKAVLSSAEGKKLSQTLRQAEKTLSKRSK
The assay is described as follows: Trypanosoma cruzi tyrosyl tRNA synthetase (TcYRS) _High Tyrosine SOP. Further: in the data most compounds retested in dose-response had high values. In kind it is functional. The settings on record: 30 µM.

Assay [7] concerns the target T4, Tyrosyl-tRNA synthetase, putative (Trypanosoma cruzi (strain CL Brener)). The assay is described as follows: Trypanosoma cruzi tyrosyl tRNA synthetase (TcYRS) SOP. The class given is functional. The settings on record: 30 µM.
The target in assay [8] is Chromo domain-containing protein 1 (Saccharomyces cerevisiae (strain ATCC 204508 / S288c) (Baker's yeast)) (UniProt P32657). The assay is described as follows: ScCHD-1 Enzyme Inhibition Assay. Further: in the data most compounds retested in dose-response had high values. The class given is functional. The settings on record: 30 µM.
Chromo domain-containing protein 1 (Saccharomyces cerevisiae (strain ATCC 204508 / S288c) (Baker's yeast)), sequence (P32657 whole entry, the tested form may be a part): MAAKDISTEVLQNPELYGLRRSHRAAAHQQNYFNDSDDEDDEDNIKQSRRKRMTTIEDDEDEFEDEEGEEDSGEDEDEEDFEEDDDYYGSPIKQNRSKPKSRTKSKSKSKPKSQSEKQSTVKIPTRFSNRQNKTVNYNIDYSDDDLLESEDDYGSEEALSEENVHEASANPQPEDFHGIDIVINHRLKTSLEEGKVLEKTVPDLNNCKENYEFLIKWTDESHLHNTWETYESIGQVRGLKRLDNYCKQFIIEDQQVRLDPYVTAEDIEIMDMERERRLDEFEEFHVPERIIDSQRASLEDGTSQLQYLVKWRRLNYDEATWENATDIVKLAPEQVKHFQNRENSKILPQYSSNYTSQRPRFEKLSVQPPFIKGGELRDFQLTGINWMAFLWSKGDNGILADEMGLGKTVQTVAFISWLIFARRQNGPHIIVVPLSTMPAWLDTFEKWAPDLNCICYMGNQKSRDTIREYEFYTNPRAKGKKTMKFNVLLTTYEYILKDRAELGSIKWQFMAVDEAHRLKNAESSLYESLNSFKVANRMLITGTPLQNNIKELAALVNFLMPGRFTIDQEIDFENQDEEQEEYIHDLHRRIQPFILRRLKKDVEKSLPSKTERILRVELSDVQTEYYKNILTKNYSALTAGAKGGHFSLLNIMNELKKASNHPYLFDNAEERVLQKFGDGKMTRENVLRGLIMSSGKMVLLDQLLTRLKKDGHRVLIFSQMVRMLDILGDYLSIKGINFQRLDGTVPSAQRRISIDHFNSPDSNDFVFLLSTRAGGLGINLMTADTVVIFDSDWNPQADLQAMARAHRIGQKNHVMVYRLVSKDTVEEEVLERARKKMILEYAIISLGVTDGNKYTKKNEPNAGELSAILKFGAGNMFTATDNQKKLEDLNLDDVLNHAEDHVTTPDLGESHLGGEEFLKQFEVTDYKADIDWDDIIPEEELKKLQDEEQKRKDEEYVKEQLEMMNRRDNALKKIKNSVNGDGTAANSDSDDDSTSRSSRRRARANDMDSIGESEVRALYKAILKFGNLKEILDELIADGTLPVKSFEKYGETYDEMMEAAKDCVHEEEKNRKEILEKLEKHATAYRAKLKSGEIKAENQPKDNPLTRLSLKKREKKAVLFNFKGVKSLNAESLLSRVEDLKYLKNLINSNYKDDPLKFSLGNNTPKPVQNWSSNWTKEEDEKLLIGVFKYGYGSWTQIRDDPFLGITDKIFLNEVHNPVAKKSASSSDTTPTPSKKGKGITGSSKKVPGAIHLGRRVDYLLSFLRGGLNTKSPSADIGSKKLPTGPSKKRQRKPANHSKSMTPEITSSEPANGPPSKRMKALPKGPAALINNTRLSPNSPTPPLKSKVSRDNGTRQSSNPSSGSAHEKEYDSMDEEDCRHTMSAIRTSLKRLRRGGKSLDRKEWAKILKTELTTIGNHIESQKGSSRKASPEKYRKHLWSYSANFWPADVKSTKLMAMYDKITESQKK

Molecules are shown by their SMILES. For part of these data: Measured potencies and affinities stand elsewhere.

Protein translocase subunit SecA (Escherichia coli (strain K12)), sequence (P10408 whole entry): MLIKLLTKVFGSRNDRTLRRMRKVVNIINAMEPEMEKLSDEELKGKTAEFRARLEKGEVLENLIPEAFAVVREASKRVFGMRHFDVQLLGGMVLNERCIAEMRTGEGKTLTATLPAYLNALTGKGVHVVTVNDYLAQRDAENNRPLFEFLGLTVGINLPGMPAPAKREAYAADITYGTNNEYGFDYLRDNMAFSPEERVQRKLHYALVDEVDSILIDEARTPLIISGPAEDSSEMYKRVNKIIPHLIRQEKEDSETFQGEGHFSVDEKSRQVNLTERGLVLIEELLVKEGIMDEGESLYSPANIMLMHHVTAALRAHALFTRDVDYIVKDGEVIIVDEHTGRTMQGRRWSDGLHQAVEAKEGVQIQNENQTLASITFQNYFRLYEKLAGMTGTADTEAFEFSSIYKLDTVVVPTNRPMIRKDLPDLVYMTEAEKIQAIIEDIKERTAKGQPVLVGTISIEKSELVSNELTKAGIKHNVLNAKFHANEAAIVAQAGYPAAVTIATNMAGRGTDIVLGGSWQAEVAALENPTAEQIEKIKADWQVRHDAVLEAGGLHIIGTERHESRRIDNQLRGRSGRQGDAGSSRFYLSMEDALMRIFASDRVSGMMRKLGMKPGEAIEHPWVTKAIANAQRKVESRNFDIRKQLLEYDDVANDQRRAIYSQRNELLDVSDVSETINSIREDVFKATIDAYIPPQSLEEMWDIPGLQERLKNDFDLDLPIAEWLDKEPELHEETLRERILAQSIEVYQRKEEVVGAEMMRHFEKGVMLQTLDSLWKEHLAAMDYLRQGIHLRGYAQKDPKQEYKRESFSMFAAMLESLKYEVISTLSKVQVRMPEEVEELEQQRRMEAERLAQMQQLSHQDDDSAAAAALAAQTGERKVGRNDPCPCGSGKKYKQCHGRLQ

For the compound `CCn1c(C)cc(C(=O)N2CCCC(n3nc(C)nc3C)C2)c1C` (stereo not given), the Percent Effect in assay [1] was -5.54%; in [2], 12.8%; in assay [3], -10.5%; in the assay on Trypanosoma cruzi, 7.23%; in [4], -0.41%; in assay [5], 4.35%. Moreover, the Percent Effect in the assay listed under Homo sapiens is 4.11%; in [6], 1.44%; in assay [7] it was 10.8%; in assay [8] it was -5.05%.

As for `COC(=O)Cn1c(=O)nc2n1C(=O)N(c1ccc(Cl)cc1)C2`, the Percent Effect in assay [1] is -4.67%; in assay [2], 2.7%; in assay [3] it was 8.46%; in the assay with Trypanosoma cruzi, -8.83%; in assay [4], -2.45%; in [5] it was 10.4%. Moreover, the Percent Effect in the assay listed under Homo sapiens is -2.27%; in assay [6], 0.532%; in assay [7] it was 2.44%; in assay [8], -2.66%.

Take `CN(C)C(=O)[C@@H]1CCO[C@@H]2CCN(Cc3ccc4c(c3)OCO4)C[C@@H]21`: the Percent Effect in assay [1] is -3.73%; in assay [2] it was 11.7%; in assay [3], -6.65%; in the assay with Trypanosoma cruzi it was 7.5%; in assay [4] it was -4.86%; in assay [5] it was 10.9%. For the same compound, the Percent Effect in the assay listed under Homo sapiens is 0.999%; in [6], 3.68%; in assay [7], 2.56%; in assay [8], 2.41%.

Consider `CCN1C(=O)CCCC12CCCN(C(=O)c1cnccn1)C2` (stereo not given), for which the Percent Effect in [1] is -2.55%; in assay [2], 3.9%; in assay [3] it was 1.16%; with Trypanosoma cruzi, -0.75%; in assay [4], -2.28%; in assay [5] it was 2.49%. For the same compound, the Percent Effect was 14.1% in the assay listed under Homo sapiens, 2.9% in assay [6], 7.5% in assay [7] and -6.78% in [8].

For `COc1cc(C)nc(N2CCN(C(=O)CNC(C)(C)C)CC2)n1`, the Percent Effect in [1] is -1.19%; in assay [2], 5.13%; in assay [3], -1.55%; in the assay with Trypanosoma cruzi it was -1.22%; in assay [4], 4.51%; in assay [5] it was -3.67%. The Percent Effect in the assay filed under Homo sapiens was 19.9%; in assay [6] it was 0.478%; in [7], 8.43%; in [8], -2.39%.

With `C[C@]1(O)CCN(Cc2cncs2)C[C@@H]1Oc1cccc(F)c1`, the Percent Effect in assay [1] is 0.894%; in [2], 4%; in [3] it was 6.06%; in the assay with Trypanosoma cruzi, -4.93%; in assay [4] it was 3.1%; in assay [5] it was -1.64%. Moreover, the Percent Effect in the assay listed under Homo sapiens was 14.1%; in assay [6], 1.06%; in assay [7], 2.5%; in assay [8], -19.6%.

Consider `Cn1nc2c(cc1=O)CN(Cc1nc(-c3cccs3)no1)CC2`, for which the Percent Effect is -4.37% in assay [1]; 5.33% in [2]; 3.65% in assay [3]; 1.61% in the assay on Trypanosoma cruzi; -1.77% in assay [4]; 13.7% in assay [5]. Moreover, the Percent Effect is 12.3% in the assay filed under Homo sapiens, -0.526% in [6], 2.56% in assay [7] and -8.34% in assay [8].

Regarding `NC(=O)c1cc(C2CCCN(CCc3ccccn3)C2)n[nH]1` (stereo not given), the Percent Effect in assay [1] was -0.145%; in [2] it was -12.8%; in [3], -3.53%; in the assay with Trypanosoma cruzi, 3.29%; in [4] it was 4.1%; in [5] it was -3.67%. Also, the Percent Effect in the assay filed under Homo sapiens was 2.63%; in [6], 3.35%; in assay [7] it was -1.21%; in [8], -1.37%.

`COCCN1C(=O)CCC12CCN(C(=O)NC(C)C)CC2`: the Percent Effect in assay [1] is -5.46%; in assay [2] it was 3.9%; in assay [3] it was -2.04%; with Trypanosoma cruzi, -0.938%; in assay [4], -0.457%; in [5], -2.66%. Further, the Percent Effect in the assay listed under Homo sapiens is 19.9%; in assay [6] it was 1.93%; in assay [7] it was -10%; in assay [8] it was -3.15%.

As for `CCN1CCO[C@]2(CCC[C@H]2COCc2csc(C)n2)C1`, the Percent Effect in assay [1] was -5.1%; in assay [2], -1.3%; in assay [3] it was 11%; in the assay with Trypanosoma cruzi, -0.292%; in assay [4], -7.29%; in [5] it was 3.27%. Further, the Percent Effect in the assay filed under Homo sapiens was -2.57%; in [6], 3.68%; in assay [7] it was 5.13%; in [8] it was -0.161%.

Regarding `Cc1ccc(S(=O)(=O)N2CCOc3ccccc32)cc1C(N)=O`, the Percent Effect is -0.964% in assay [1]; 10.3% in [2]; -14.2% in [3]; -4.79% with Trypanosoma cruzi; -2.87% in assay [4]; 10.5% in assay [5]. For the same compound, the Percent Effect in the assay listed under Homo sapiens stood at 34.9%; in assay [6], 0.478%; in assay [7], 8.43%; in assay [8], 17.3%.

`NC(=O)c1cc(C2CCCN(CCOCC(F)(F)F)C2)n[nH]1` (stereo not given): the Percent Effect in [1] was -3.84%; in assay [2] it was 2.56%; in [3], -22.8%; in the assay on Trypanosoma cruzi it was 9.3%; in assay [4] it was -5.33%; in [5], 8.45%. For the same compound, the Percent Effect in the assay listed under Homo sapiens was -4.53%; in assay [6], 2.39%; in assay [7] it was 10.8%; in [8], 26.2%.

The values above are taken from ChEMBL document CHEMBL3988442, “University of Dundee, Small-Polar-MMV Screening Library” (2021).
